Source: PubChem BioAssay (NCATS)
Values joined by “and” are separate entries in the source; they are usually repeats but may differ in a detail not shown here. Equal values may be shown once. Active and inactive are the calls of the source. Unless noted, the call rests on the fitted dose curve.

Legend:
[1] = target: Estrogen receptor (Homo sapiens) (UniProt P03372); test: qHTS assay for small molecule antagonists of estrogen receptor alpha signaling (AID 588513; active means well fitted curve in the direction sought with a large enough effect in the signal ratio, with a control signal flat, not every such curve was filed as active; inconclusive means small, poorly fitted or top-dose-only effect, or effect the other way, or a change in a side signal; inactive means no such curve, though single readings can be large or run the other way; the % refers to the signal ratio; further: potency means the concentration at half of the fitted maximal effect)
Chain of Estrogen receptor (Homo sapiens) (P03372 whole entry, looked up): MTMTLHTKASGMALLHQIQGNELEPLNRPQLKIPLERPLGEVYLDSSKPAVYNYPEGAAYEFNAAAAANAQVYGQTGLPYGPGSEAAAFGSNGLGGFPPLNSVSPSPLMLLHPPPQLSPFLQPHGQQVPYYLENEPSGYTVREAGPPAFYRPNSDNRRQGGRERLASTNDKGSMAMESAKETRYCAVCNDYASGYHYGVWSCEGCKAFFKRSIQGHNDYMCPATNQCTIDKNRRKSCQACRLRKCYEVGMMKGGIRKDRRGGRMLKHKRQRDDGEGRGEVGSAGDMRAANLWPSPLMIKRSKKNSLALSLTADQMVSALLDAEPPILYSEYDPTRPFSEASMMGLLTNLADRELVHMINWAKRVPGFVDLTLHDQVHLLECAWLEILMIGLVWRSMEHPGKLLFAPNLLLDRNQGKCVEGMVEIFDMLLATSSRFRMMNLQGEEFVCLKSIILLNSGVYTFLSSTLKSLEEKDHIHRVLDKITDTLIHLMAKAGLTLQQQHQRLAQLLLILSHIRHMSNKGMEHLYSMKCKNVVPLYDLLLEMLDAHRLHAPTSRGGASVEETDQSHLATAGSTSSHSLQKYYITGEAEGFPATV
Procedure, shortened: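 Beta-lactamase reporter, antagonist mode, HEK 293 GripTite cells; 0.5nM E2 stimulus, 18 h, 37 C; CCF4 dye 2 h RT; fluorescence. IC50 and efficacy from Hill fits, normalized to E2 and DMSO.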

[2] = target: Estrogen receptor (Homo sapiens) (UniProt P03372); test: qHTS assay for small molecule agonists of estrogen receptor alpha signaling (AID 588514);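 further: 0% = vehicle only and 100% = reference agonist; nearly all actives have a fitted effect of over 70% in size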
Procedure, shortened: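 Efficacy is expressed against 20 nM 17-beta-estradiol (100%) and DMSO basal (0%); EC50 from Hill equation. Assay: beta-lactamase reporter in ER-alpha-UAS-bla HEK 293 cells, 18 h compound incubation, CCF4 detection.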

[3] = target: Glucocorticoid receptor (Homo sapiens) (UniProt P04150); test: qHTS assay for small molecule agonists of glucocorticoid receptor signaling (AID 588532; active means well fitted curve in the direction sought with a large enough effect in the signal ratio, with a control signal flat; inconclusive means small, poorly fitted or top-dose-only effect, or a change in a side signal; inactive means no such curve, though single readings can be large or run the other way; the % refers to the signal ratio;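 further: 100% = dexamethasone at 0.1 µM and 0% = DMSO only wells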); conditions: HeLa MMTV-bla, beta-lactamase ratio, agonist, 18 h; activation: stronger effect = higher value, percent of dexamethasone control, DMSO zero
Chain of Glucocorticoid receptor (Homo sapiens) (P04150 whole entry, looked up): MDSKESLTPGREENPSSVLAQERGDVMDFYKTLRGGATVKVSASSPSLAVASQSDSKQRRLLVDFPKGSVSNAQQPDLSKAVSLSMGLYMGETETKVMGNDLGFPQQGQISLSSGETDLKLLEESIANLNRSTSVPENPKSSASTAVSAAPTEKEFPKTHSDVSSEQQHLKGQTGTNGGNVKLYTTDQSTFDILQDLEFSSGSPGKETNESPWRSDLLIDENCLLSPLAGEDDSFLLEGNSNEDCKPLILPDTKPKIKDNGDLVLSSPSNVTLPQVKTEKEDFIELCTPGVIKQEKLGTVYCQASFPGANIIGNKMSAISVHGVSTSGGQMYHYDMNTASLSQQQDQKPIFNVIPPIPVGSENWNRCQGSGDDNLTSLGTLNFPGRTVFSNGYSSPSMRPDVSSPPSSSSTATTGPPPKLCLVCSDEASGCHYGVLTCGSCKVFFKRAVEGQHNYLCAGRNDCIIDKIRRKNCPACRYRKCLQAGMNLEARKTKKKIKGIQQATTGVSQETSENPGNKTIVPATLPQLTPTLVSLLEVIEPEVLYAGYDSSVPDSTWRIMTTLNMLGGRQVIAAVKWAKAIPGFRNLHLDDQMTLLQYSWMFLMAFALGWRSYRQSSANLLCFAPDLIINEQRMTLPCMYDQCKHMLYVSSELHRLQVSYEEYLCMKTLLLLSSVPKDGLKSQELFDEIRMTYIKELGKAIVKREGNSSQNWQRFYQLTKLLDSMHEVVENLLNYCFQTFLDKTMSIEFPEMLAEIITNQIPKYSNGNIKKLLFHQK
Procedure, shortened: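 MMTV-bla HeLa, beta-lactamase reporter; medium with 1% charcoal/dextran-stripped FBS; cpds up to 92 uM, 18 h, 37 C; CCF4 readout 460/530 nm; Hill fit → EC50, efficacy vs 0.1 uM dexamethasone = 100%.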

[4] = target: Peroxisome proliferator-activated receptor delta (Homo sapiens) (UniProt Q03181); test: qHTS assay for small molecule agonists of peroxisome proliferator-activated receptor delta signaling (AID 588534);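 further: 0% = DMSO basal wells and 100% = positive control agonist at 10 µM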
Chain of Peroxisome proliferator-activated receptor delta (Homo sapiens) (Q03181 whole entry, looked up): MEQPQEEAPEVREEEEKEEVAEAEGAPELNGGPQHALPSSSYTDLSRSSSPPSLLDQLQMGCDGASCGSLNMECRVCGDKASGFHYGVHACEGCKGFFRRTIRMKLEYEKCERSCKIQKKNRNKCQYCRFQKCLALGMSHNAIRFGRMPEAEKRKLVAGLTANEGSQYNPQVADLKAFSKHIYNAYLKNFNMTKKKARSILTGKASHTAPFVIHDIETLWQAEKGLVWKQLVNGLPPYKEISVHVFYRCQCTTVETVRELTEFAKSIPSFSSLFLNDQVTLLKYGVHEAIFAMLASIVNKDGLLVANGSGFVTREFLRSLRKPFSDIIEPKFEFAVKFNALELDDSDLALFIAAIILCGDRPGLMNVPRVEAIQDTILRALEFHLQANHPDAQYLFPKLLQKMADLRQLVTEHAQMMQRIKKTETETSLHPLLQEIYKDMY
Procedure, shortened: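 Agonist-mode qHTS; reporter cells, 5 hrs 37 C pre-incubation; compound titration, 18 hrs 37 C; CCF4 dye, 2 hrs RT; fluorescence read. EC50/efficacy via Hill fit.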

[5] = target: Vitamin D3 receptor (Homo sapiens) (UniProt P11473); test: qHTS assay for small molecule antagonists of vitamin D receptor signaling (AID 588541);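 further: receptor activated by calcitriol during compound treatment; series mostly up to about 77 µM; on the % scale 0 is the no-effect control and ±100 the full control effect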
Chain of Vitamin D3 receptor (Homo sapiens) (P11473 whole entry, looked up): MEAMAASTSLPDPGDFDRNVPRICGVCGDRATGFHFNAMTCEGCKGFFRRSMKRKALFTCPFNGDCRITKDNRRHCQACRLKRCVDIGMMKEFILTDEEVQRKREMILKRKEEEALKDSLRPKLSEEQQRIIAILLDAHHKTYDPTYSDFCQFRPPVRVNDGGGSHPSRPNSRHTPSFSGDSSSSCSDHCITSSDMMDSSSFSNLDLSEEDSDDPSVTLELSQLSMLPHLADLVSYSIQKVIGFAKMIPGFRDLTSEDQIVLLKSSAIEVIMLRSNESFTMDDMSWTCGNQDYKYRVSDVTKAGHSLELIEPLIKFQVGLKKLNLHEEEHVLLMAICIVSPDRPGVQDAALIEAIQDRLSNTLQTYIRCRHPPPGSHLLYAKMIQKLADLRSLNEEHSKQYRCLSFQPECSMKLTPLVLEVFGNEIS
Procedure, shortened: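 VDR-UAS-bla HEK293T cells (2000/well, 2% charcoal-stripped FBS) were treated with titrated compounds plus 1-alpha,25-dihydroxyvitamin D3 (50 nM or 3 nM final) for 16 h at 37 C. CCF4 beta-lactamase fluorescence was read; Hill fits gave IC50.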

[6] = target: Vitamin D3 receptor (Homo sapiens) (UniProt P11473); test: qHTS assay for small molecule agonists of vitamin D receptor signaling (AID 588543);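 further: 0% = DMSO basal and 100% = reference agonist control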
Procedure, shortened: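 β-lactamase reporter, VDR-UAS-bla HEK293T, agonist mode. Cells plated 5 h at 37 °C, compound titration 16 h at 37 °C, CCF4 dye 2 h RT, ratio 460/530 nm. Hill fit → EC50, efficacy vs 50 nM 1α,25-(OH)2D3.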

[7] = qHTS assay for small molecule agonists of retinoid X receptor alpha signaling (AID 588544); conditions: HEK293T RXRa-UAS-bla, beta-lactamase reporter, 18 h; 530 nm emission;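 on activation: 0% = DMSO basal wells and 100% = reference agonist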
[8] = target: Retinoic acid receptor RXR-alpha (Homo sapiens) (UniProt P19793); test: as above
Chain of Retinoic acid receptor RXR-alpha (Homo sapiens) (P19793 whole entry, looked up): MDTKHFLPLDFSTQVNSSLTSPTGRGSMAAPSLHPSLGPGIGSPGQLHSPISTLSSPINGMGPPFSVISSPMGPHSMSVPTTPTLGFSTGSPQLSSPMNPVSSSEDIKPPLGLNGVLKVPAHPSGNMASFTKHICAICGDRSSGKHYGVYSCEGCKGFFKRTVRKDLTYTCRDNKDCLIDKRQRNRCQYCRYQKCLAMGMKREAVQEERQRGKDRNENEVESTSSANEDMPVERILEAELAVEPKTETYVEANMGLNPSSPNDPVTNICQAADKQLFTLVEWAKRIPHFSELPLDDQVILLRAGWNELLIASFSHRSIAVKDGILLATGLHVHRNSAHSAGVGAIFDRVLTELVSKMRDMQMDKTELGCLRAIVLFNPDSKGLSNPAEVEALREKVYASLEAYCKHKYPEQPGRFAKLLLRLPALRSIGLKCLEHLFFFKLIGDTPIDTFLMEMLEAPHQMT

[9] = target: Thyroid hormone receptor beta (Homo sapiens) (UniProt P10828); test: qHTS assay for small molecule agonists of thyroid hormone receptor beta signaling (AID 588545)
Chain of Thyroid hormone receptor beta (Homo sapiens) (P10828 whole entry, looked up): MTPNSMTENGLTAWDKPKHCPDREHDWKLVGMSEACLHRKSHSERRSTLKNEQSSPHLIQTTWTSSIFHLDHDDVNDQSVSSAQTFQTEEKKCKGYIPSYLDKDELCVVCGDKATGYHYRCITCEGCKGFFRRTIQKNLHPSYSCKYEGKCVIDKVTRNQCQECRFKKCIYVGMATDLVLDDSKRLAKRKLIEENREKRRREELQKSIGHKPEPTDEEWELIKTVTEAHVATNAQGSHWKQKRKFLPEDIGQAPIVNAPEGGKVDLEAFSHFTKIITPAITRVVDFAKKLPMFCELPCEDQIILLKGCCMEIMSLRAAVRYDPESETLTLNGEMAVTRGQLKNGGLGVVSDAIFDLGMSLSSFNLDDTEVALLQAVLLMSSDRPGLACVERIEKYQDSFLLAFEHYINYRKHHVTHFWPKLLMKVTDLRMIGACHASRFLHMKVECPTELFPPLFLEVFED
Procedure, shortened: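 HEK 293 TR-UAS-bla; agonist mode; 18 hrs, 37 C; CCF4, ex 405/em 460 and 530 nm; norm. T3 10 nM = 100%, DMSO = 0%; Hill fit → EC50, efficacy.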

[10] = qHTS assay for small molecule antagonists of retinoid X receptor alpha signaling (AID 588546; active means well fitted inhibition curve with a large enough effect in the signal ratio, with a control signal flat, not every such curve was filed as active; inconclusive means small, poorly fitted or top-dose-only effect, or effect the other way, or a change in a side signal; inactive means no such curve, though single readings can be large or run the other way; the % refers to the signal ratio;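 further: cells stimulated with 9-cis-retinoic acid as agonist; on the % scale 0 is the no-effect control and ±100 the full control effect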); conditions: HEK293T RXRa-UAS-bla, beta-lactamase ratio, antagonist mode; measured here: W530 green channel, cytotoxicity proxy
Procedure, shortened: (§1)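 Beta-lactamase reporter inhibition, read as CCF4 fluorescence ratio (ex 405, em 460/530 nm) after 2 h at RT. HEK293T UAS-bla cells, 2500/well, were stimulated with 9-cis-RA at 500 or 100 nM final alongside test compound for 18 h at 37 C.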

[11] = target: Retinoic acid receptor RXR-alpha (Homo sapiens) (UniProt P19793); test: as above; conditions: HEK293T RXRa-UAS-bla, beta-lactamase ratio, antagonist mode
Procedure, shortened: as §1

[12] = target: Thyroid hormone receptor beta (Homo sapiens) (UniProt P10828); test: qHTS assay for small molecule antagonists of thyroid hormone receptor beta signaling (AID 588547; active means well fitted inhibition curve with a large enough effect in the signal ratio, with a control signal flat, not every such curve was filed as active; inconclusive means small, poorly fitted or top-dose-only effect, or effect the other way, or a change in a side signal; the % refers to the signal ratio;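 further: cells stimulated with 0.4 nM T3 agonist during compound exposure; series mostly up to about 77 µM; on the % scale 0 is the no-effect control and ±100 the full control effect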); conditions: TR-UAS-bla HEK293, beta-lactamase ratio, antagonist mode, 18 h
Procedure, shortened: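 TR-UAS-bla GripTite HEK293 cells in 2% charcoal/dextran FBS medium were preincubated 4 h at 37 C, given compound (0.59 nM to 92 uM) plus 0.4 nM T3 (final) for 18 h, then CCF4 for 2 h at RT; Hill fit gave IC50.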

[13] = qHTS assay for small molecule activators of the p53 signaling pathway (AID 651743; active means well fitted activation curve with a large enough effect in the signal ratio, not every such curve was filed as active; inconclusive means small, poorly fitted or top-dose-only effect, or a change in a side signal; the % refers to the signal ratio; further: potency means the concentration at half of the fitted maximal effect; on activation: series mostly up to about 92 µM; % of control where 0% means no effect); conditions: HCT-116 p53RE-bla, beta-lactamase FRET ratio, 16 h; activation: stronger effect = higher value
Procedure, shortened: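 Agonist-mode quantitative HTS in HCT-116 cells carrying a p53-response-element beta-lactamase reporter; 16 h compound treatment at 37 C, then FRET substrate loading for 2 h at room temperature and fluorescence read.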

[14] = qHTS assay for environmental chemicals that activate the Aryl hydrocarbon Receptor (AhR) signaling pathway (AID 651777; active means well fitted curve in the direction sought with a large enough effect; inconclusive means small, poorly fitted or top-dose-only effect, or another doubt; inactive means no such curve, though single readings can be large; an effect the other way counts as inactive or inconclusive; further: % of control where 0% means no effect; nearly all actives have a fitted effect of over 15% in size); conditions: 1A2-DRE human hepatoma cells, luciferase, 24 h; activation: stronger effect = higher value
Procedure, shortened: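 Human hepatoma 1A2-DRE cells stably carrying a DRE/CYP1A2 promoter–luciferase reporter, 1,200 cells/well, exposed to compound 24 hr at 37 C. Luciferase read by One-Glo luminescence after 30 min at room temperature; increased signal marks AhR activation.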

[15] = target: Peroxisome proliferator-activated receptor alpha (Homo sapiens) (UniProt Q07869); test: qHTS assay for small molecule agonists of the peroxisome proliferator-activated receptor alpha (PPARalpha) signaling pathway (AID 651778; active means well fitted curve in the direction sought with a large enough effect; inconclusive means small, poorly fitted or top-dose-only effect, or another doubt; inactive means no such curve, though single readings can be large; an effect the other way counts as inactive or inconclusive; further: % of control where 0% means no effect); conditions: PathHunter PPARalpha complementation, chemiluminescence, 6 h; max response: stronger effect = higher value
Chain of Peroxisome proliferator-activated receptor alpha (Homo sapiens) (Q07869 whole entry, looked up): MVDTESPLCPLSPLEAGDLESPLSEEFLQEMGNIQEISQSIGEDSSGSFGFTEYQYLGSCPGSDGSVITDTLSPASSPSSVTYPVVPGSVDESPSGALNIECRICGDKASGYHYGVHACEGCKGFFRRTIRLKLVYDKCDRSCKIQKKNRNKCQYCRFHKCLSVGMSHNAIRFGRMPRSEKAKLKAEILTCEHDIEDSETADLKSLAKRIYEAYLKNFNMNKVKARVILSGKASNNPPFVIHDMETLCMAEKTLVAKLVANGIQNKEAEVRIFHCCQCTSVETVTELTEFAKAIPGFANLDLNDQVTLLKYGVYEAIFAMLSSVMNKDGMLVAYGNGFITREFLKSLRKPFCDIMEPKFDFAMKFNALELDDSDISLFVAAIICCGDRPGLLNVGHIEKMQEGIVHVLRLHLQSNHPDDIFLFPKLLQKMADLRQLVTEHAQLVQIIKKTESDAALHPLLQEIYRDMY
Procedure, shortened: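 Cells plated at 2,000/well and held overnight at 37 C, 5% CO2, then compound added by pin tool for 6 hr; after PathHunter detection reagent and 60 min at room temperature, chemiluminescence from enzyme complementation was read.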

[16] = qHTS assay for small molecule agonists of the antioxidant response element (ARE) signaling pathway measured by Nrf2-dependant transcriptional activity (AID 720636; active means well fitted curve in the direction sought with a large enough effect in the repeat runs; inconclusive means weak or mixed curves; inactive means no such curve, though single readings can be large; an effect the other way counts as inactive or inconclusive; further: % of control where 0% means no effect)
Procedure, shortened: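 ARE-luc HepG2 cells carrying an Nrf2-responsive luciferase reporter, in medium with 1% dialyzed FBS, exposed to compound for 16 hr at 37 C, 5% CO2. Luminescence read 30 min after ONE-Glo addition.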

[17] = qHTS assay for small molecule agonists of the antioxidant response element (ARE) signaling pathway measured by Nrf2-dependant transcriptional activity - cell viability counter screen (AID 720653; active means well fitted curve in the direction sought with a large enough effect in the repeat runs; inconclusive means weak or mixed curves; inactive means no such curve, though single readings can be large; an effect the other way counts as inactive or inconclusive; further: on the % scale 0 is the no-effect control and ±100 the full control effect); conditions: ARE-bla HepG2 viability, CellTiter-Glo ATP luminescence, 16 h; max response: stronger effect = lower value
Procedure, shortened: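 ARE-bla HepG2 cells (2,000/well) rested 5 hrs at 37C/5% CO2, then exposed to compounds in DMSO for 16 hrs. Viability was read in the same wells as intracellular ATP by luminescence, 30 min at room temperature after reagent addition.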

[18] = qHTS assay for cell viability of HEK293 cells (AID 743288; active means well fitted curve in the direction sought with a large enough effect; inconclusive means small, poorly fitted or top-dose-only effect, or another doubt; inactive means no such curve, though single readings can be large; an effect the other way counts as inactive or inconclusive; further: on the % scale 0 is the no-effect control and ±100 the full control effect; nearly all actives have a fitted effect of over 50% in size); conditions: ATP luminescence (CellTiter-Glo), 18 h; max response: stronger effect = lower value
Procedure, shortened: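 ATP luminescence (CellTiter-Glo) reports metabolically competent cell number after parental HEK293 cells, 2,000/well, were treated with DMSO-dissolved compounds for 18 h at 37 C; reagent incubation 30 min, room temperature.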

[19] = target: Nuclear receptor subfamily 1 group I member 2 (Rattus norvegicus) (UniProt Q9R1A7); test: qHTS assay for small molecule activators of the rat pregnane X receptor (rPXR) signaling pathway (AID 651751; call rule not given here; further: 0% is about no effect); conditions: rPXR reporter cells, luciferase (One-Glo), 24 h
Chain of Nuclear receptor subfamily 1 group I member 2 (Rattus norvegicus) (Q9R1A7 whole entry, looked up): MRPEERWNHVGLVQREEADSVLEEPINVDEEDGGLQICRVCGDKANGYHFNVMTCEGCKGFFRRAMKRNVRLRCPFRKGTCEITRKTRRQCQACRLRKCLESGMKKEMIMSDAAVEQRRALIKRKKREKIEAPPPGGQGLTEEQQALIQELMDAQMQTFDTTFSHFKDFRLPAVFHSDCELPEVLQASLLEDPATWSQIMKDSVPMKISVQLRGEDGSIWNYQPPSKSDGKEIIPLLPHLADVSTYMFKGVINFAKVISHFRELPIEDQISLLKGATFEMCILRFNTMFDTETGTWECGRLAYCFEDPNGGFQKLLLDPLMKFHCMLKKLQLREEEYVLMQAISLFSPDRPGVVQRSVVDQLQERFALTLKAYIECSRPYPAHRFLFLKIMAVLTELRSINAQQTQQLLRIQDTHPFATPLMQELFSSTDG

[20] = qHTS assay for cell viability of the p53RE-bla HCT-116 cell line (AID 743292; active means well fitted curve in the direction sought with a large enough effect; inconclusive means small, poorly fitted or top-dose-only effect, or another doubt; inactive means no such curve, though single readings can be large; an effect the other way counts as inactive or inconclusive; further: on the % scale 0 is the no-effect control and ±100 the full control effect; nearly all actives have a fitted effect of over 55% in size)
Procedure, shortened: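 CellSensor p53RE-bla HCT-116 cells (4,000/well) pre-incubated 5 h at 37 C, then exposed to compounds in DMSO for 16 h at 37 C. Viability read as ATP content by CellTiter-Glo luminescence after 30 min at room temperature.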

CCOP(=O)(SC(C)CC)SC(C)CC (configuration not stated)
inactive: Potency [1] | Potency [2] | activation [3] -2.32% | outcome [4] | Potency [5] | outcome [6] | Potency [8] | Potency [9] | max response [11] -13.8% | activity change % (negative = inhibition) [12] -3.53% | activation [13] -0.0138% | activation [14] 0.937% | max response [15] -1.1% | Potency [16] | max response [17] -6.4% | max response [18] -14% | max response [19] 4.1%
-3.17%: max response [10]
-25%: max response [7]

CCNC(=O)NC(=O)/C(C#N)=N/OC
5.29%: max response [7]
-2.66%: max response [10]
inactive: Potency [1] | Potency [2] | activation [3] 3.07% | outcome [4] | Potency [5] | outcome [6] | Potency [8] | Potency [9] | max response [11] 12.8% | activity change % (negative = inhibition) [12] 5.55% | activation [14] 0.625% | max response [15] 0.388% | Potency [16] | max response [17] -0.764% | max response [18] -16.3%

CCCCC(C#N)(Cn1cncn1)c1ccc(Cl)cc1 (configuration not stated)
3.82%: max response [7]
inactive: Potency [1] | Potency [2] | activation [3] -4.2% and -7.49% | outcome [4] | Potency [8] | Potency [9] | max response [11] 3.27% and 4.81% | activity change % (negative = inhibition) [12] 6.16% and 3.62% | activation [13] -3.98% | activation [14] -0.211% | max response [15] -2.63% and 1.11% | Potency [16] | max response [17] 0.943% and -1.27% | Potency [20]
7.2% and 4.81%: max response [10]

CCOS(=O)(=O)OCC
inactive: Potency [1] | Potency [2] | activation [3] -9.13% | outcome [4] | Potency [5] | outcome [6] | Potency [8] | Potency [9] | max response [11] 4.62% | activity change % (negative = inhibition) [12] 3.34% | activation [13] -2.08% | activation [14] -0.0167% | max response [15] -1.06% | Potency [16] | max response [17] -6.17% | max response [18] 1.11% | Potency [20] | max response [19] 3.38%
-16.7%: max response [7]
-7.24%: max response [10]

COC(=O)c1ccccc1S(=O)(=O)NC(=O)N(C)c1nc(C)nc(OC)n1
-8.58%: max response [10]
-6.9%: max response [7]
inactive: Potency [1] | Potency [2] | outcome [4] | Potency [8] | max response [11] -3.24% | activity change % (negative = inhibition) [12] 9.61% | activation [13] 0.955% | activation [14] 0.249% | max response [15] -1.41% | Potency [16] | max response [17] -4.72% | max response [18] -7.64% | Potency [20] | max response [19] 0.907%

c1cc(OCC2CO2)cc(OCC2CO2)c1 (configuration not stated)
inactive: outcome [4] | max response [11] 5.23% | activity change % (negative = inhibition) [12] 15%
active: Potency [1] 31.6 µM [inconclusive] | Potency [13] 25.1 µM
6.7%: max response [10]

OC(Cn1cncn1)(c1ccc(F)cc1)c1ccccc1F (configuration not stated)
-7.56%: max response [7]
-19.4%: max response [10]
inactive: Potency [1] | Potency [2] | outcome [4] | Potency [5] | outcome [6] | Potency [8] | Potency [9] | max response [11] -2.11% | activity change % (negative = inhibition) [12] 10.3% | activation [13] 0.874% | activation [14] -1.4% | max response [15] -2.15% | max response [17] -4.37% | max response [18] -3.84% | Potency [20]

Cc1c(COC(=O)C2C(/C=C(\Cl)C(F)(F)F)C2(C)C)cccc1-c1ccccc1 (configuration not stated)
1.28%: max response [10]
inactive: Potency [1] | Potency [2] | outcome [4] | outcome [6] | activation [13] 2.17% | activation [14] -0.984% | max response [15] -0.35% | Potency [16] | max response [17] -14.6% | max response [18] -17.7%

FC(F)(F)c1ccc(OCCCOc2c(Cl)cc(OCC=C(Cl)Cl)cc2Cl)nc1
-14.8%: max response [10]
5.75%: max response [7]
inactive: Potency [1] | activation [3] 9.84% | outcome [4] | Potency [5] | outcome [6] | Potency [8] | Potency [9] | activity change % (negative = inhibition) [12] 2.93% | activation [13] 2.67% | activation [14] -0.256% | max response [15] -0.598% | max response [17] -24.7% | Potency [20] | max response [19] 1.93%

CC(C)(C#N)N=NC(C)(C)C#N
inactive: Potency [1] | Potency [2] | activation [3] 6.88% | outcome [4] | Potency [5] | outcome [6] | Potency [8] | max response [11] -0.927% | activation [13] -7.6% | activation [14] 3.1% | max response [15] -0.208% | Potency [16] | max response [17] -0.383% | max response [18] -5.77% | Potency [20] | max response [19] 0.774%
-3.46%: max response [7]
-2.24%: max response [10]

CNC(=O)Oc1cc(C)cc(C(C)C)c1
-15.4%: max response [7]
inactive: Potency [1] | Potency [2] | outcome [4] | Potency [5] | outcome [6] | Potency [8] | Potency [9] | max response [11] -3.46% | activity change % (negative = inhibition) [12] 4.48% | activation [14] 0.548% | max response [15] 4.47% | Potency [16] | max response [17] 3.5% | max response [18] -6.56% | Potency [20] | max response [19] -3.71%
-5.53%: max response [10]

CC1CCCCC1NC(=O)Nc1ccccc1 (configuration not stated)
inactive: Potency [1] | Potency [2] | activation [3] -3.51% | Potency [5] | Potency [9] | max response [11] -9.04% | activation [13] 0.836% | activation [14] 6.72% | max response [15] -0.607% | max response [17] -4.51% | max response [18] -11.4% | Potency [20]
-4.7%: max response [10]
